Measured values: patent publication US20220289795, “EFFICIENT METHOD FOR PREPARING PPR PROTEIN AND USE OF THE SAME” (EditForce, Inc., published 2022)

Target: T1, v3.1_PPR16 (Artificial Sequence)
T1 chain: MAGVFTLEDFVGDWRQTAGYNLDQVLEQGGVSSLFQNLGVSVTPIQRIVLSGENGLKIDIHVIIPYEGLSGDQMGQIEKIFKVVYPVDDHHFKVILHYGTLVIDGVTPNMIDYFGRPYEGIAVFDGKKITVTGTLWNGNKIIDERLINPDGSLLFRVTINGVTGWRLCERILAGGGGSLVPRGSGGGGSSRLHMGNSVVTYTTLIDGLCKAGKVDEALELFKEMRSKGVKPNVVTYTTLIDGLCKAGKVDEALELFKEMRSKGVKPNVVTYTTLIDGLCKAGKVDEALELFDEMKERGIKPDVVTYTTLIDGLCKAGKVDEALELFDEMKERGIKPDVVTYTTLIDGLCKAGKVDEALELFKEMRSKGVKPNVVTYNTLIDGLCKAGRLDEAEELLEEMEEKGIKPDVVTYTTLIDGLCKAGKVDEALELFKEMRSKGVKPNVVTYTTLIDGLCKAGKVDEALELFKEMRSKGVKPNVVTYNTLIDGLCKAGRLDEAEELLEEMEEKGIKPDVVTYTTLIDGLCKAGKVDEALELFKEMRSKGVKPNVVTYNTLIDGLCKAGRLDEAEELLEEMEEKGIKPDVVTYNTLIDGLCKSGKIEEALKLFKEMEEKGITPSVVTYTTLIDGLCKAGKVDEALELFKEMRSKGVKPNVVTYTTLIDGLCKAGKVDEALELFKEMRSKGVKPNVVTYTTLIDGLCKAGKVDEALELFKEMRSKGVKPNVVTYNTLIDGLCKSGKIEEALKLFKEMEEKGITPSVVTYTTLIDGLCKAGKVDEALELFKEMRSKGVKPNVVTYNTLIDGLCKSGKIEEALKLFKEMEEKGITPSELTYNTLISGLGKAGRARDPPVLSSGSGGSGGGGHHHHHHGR
Experiment: RPB-ELISA
Conditions: tags: N-terminal luciferase, C-terminal 6xHis; label: 5'-biotin; ssRNA
Experimental: RNA probes consisting of a designed 30-base sequence containing 18 bases of the target sequence and modified by biotinylation at the 5′ end (RNA_1, RNA_2, RNA_3, RNA_4, and RNA_5, SEQ ID NOS: 61 to 65) were synthesized (Grainer). To a streptavidin-coated plate (Thermo fisher), the 5′-end biotinylated RNA probes were added, reaction was allowed at room temperature for 30 minutes, and the plate was washed with a lysis buffer (20 mM Tris-HCl, pH 7.6, 150 mM NaCl, 5 mM MgCl₂, 0.5% NP-40, 1 mM DTT, 0.1% BSA). For background measurement, wells to which RNA was not added, but 100 μL of the lysis buffer, 1 μL of 100 mM DTT, and 1 μL of 40 unit/4 RNase inhibitor (Takara, 2313A) were added were also prepared. Then, 200 μL of a blocking buffer (20 mM Tris-HCl, pH 7.6, 150 mM NaCl, 5 mM MgCl₂, 0.5% NP-40, 1 mM DTT, 1% BSA) was added, and the plate surface was blocked at room temperature for 30 minutes. Then, 100 μL of E. coli lysate containing luciferase-fused PPR protein having a luminescence level of 1.5×10⁸ LU/μL was added to each well, and the binding reaction was allowed at room temperature for 30 minutes. The well was washed 5 times with 200 μL of a washing buffer (20 mM Tris-HCl, pH 7.6, 150 mM NaCl, 5 mM MgCl₂, 0.5% NP-40, 1 mM DTT). […] The background (luminescence signal value obtained with adding the PPR protein and without adding RNA) was subtracted from the luminescences of the samples to which a solution containing each RNA and PPR protein was added, and the obtained values were used as the binding powers between the PPR protein and RNA.
By using the V3.1 motif, PPR proteins for the same 23 kinds of target sequences were similarly prepared (SEQ ID NOS: 411 to 433 for the nucleotide sequences, and SEQ ID NOS: 434 to 456 for the amino acid sequences), and bindings of all the combinations were analyzed by using RPB-ELISA. The experimental method was the same as that used in Example 3.
GGUGGUGAGGCCCUGGGC showed a binding signal of 20.6 log2 luminescence.
GUGGGGGUGGUAGGAAAU gave a binding signal of 22.6 log2 luminescence.
